Inconclusive results are not listed. Activity calls are given as the source filed them. Calls follow the shape of the dose curve; as a rule, active = well fitted cell-killing curve with a large enough effect; inconclusive = small, poorly fitted or top-dose-only effect, or effect the other way; inactive = flat fitted curve, though single readings scatter. Where a SMILES comes first, the peptide text is derived from it. [ ]: non-standard residue; d: D form. PhLac = O=C(O)[CH](O)Cc1ccccc1; NMeV = CN[CH](C(=O)O)C(C)C
Legend:
Assay in all cases: Primary qHTS to identify gynecologic anti-cancer compounds using libraries of approved drugs and bioactive compounds (AID 1345084); also: nearly all actives have a fitted effect of over 55% in size
Conditions in all cases: Gynecologic cancer cell panel viability, ATPlite luminescence, 48 h; series mostly up to 57.5 µM
SKOV3 = tested on: SKOV3
Outline: (§1)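 Measured: luminescence after ATPlite addition (15 min, RT). Exposure: 48 h, 37 C, 5% CO2.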

Tov-21-G = tested on: Tov-21-G
Outline: as §1

Tov112D = tested on: Tov112D
Outline: as §1
% is scaled to controls: 0 for no effect and ±100 for the full control effect.

CC1(C)CCC(C)(C)c2cc3c(cc21)Sc1ccccc1N=C3c1ccc(C(=O)O)cc1
inactive: Potency (SKOV3) | Potency (Tov-21-G) | Potency (Tov112D)

COC(=O)[C@H](CC1C=NC=N1)NCC12CC3CC(CC(C3)C1)C2 (some centres undefined)
inactive: Potency (SKOV3) | Potency (Tov-21-G) | Potency (Tov112D)

CC(=O)OC1C=C(C(=O)O)C2(CO)CCC(C)C(C)(CCc3ccoc3)C2C1 (centres undefined)
inactive: Potency (SKOV3) | Potency (Tov-21-G) | Potency (Tov112D)

CC[C@H]1OC(=O)[C@H](C)[C@@H](OC2C[C@@](C)(OC)[C@@H](O)[C@H](C)O2)[C@H](C)[C@@H](OC2O[C@H](C)C[C@H](NC)[C@H]2O)[C@](C)(O)C[C@@H](C)CN(C)[C@H](C)[C@@H](O)[C@]1(C)O (some centres undefined)
inactive: Potency (SKOV3) | Potency (Tov-21-G) | Potency (Tov112D)

CC1(C)CC2C3=CCC4C5(C)CCC(OC6OC(C(=O)O)C(O)C(O)C6OC6OC(CO)C(O)C(O)C6OC6OC(CO)C(O)C(O)C6O)C(C)(CO)C5CCC4(C)C3(C)CCC2(C)C(OC2OCC(O)C(OC3OC(CO)C(O)C(O)C3O)C2O)C1O (centres undefined)
inactive: activity change, negative = cytotoxicity (SKOV3) 16.1% [at 6.55 µM] | activity change, negative = cytotoxicity (Tov-21-G) -0.438% [at 6.55 µM] | activity change, negative = cytotoxicity (Tov112D) 1.06% [at 6.55 µM]

CC(=O)C1CCC2(C)C3=C(CCC12C)C1(C)CCC(=O)C(C)(C)C1CC3 (centres undefined)
inactive: Potency (SKOV3) | Potency (Tov-21-G) | Potency (Tov112D)

COc1cc([C@H]2OC[C@@H]3[C@@H](c4ccc(O[C@@H]5O[C@H](CO)[C@@H](O)[C@H](O)[C@H]5O)c(OC)c4)OC[C@]23O)ccc1O
inactive: Potency (SKOV3) | Potency (Tov-21-G) | Potency (Tov112D)

C[C@H]1CN(C[C@H](Cc2ccccc2)C(=O)NCC(=O)O)CC[C@@]1(C)c1cccc(O)c1
inactive: Potency (SKOV3) | Potency (Tov-21-G) | Potency (Tov112D)

CNC(=O)c1ccc2cc([C@@]3(O)CCn4cncc43)ccc2c1
inactive: Potency (SKOV3) | Potency (Tov-21-G) | Potency (Tov112D)

C/C=C/C1=CC2=CC(=O)C(C)(O)C(OC(=O)c3c(C)cc(O)cc3O)C2CO1 (centres undefined)
inactive: Potency (SKOV3) | Potency (Tov-21-G) | Potency (Tov112D)

C/C=C/C1=CC2=C(CO1)C(=O)[C@](C)(O)[C@H](OC(=O)c1c(O)cc(OC)c(O)c1C)C2
inactive: Potency (SKOV3) | Potency (Tov-21-G) | Potency (Tov112D)

O=C(O[C@H]1[C@@H]2C=CO[C@@H](O[C@@H]3O[C@H](CO)[C@@H](O)[C@H](O)[C@H]3O)[C@@H]2[C@@]2(CO)O[C@@H]12)c1ccc(O)cc1
inactive: Potency (SKOV3) | Potency (Tov-21-G) | Potency (Tov112D)

CCOc1ccc(C(Nc2ccccn2)c2ccc3ccc(C)nc3c2O)cc1C (centres undefined)
inactive: Potency (SKOV3) | Potency (Tov-21-G) | Potency (Tov112D)

CCCC1=CC2=C(CO1)C(=O)C(C)(OC(=O)c1c(C)cc(OC)cc1O)C(O)C2 (centres undefined)
inactive: Potency (SKOV3) | Potency (Tov-21-G) | Potency (Tov112D)

CC1NC(=O)C(Cc2c[nH]c3ccccc23)NC1=O (centres undefined)
inactive: Potency (SKOV3) | Potency (Tov-21-G) | Potency (Tov112D)

Cc1onc(-c2ccccc2)c1C(=O)N[C@@H]1C(=O)N2[C@@H]1SC(C)(C)[C@@H]2C(=O)O
inactive: Potency (SKOV3) | Potency (Tov-21-G) | Potency (Tov112D)

COc1cc(NC(=O)c2ccccn2)ccc1Cl
inactive: Potency (SKOV3) | Potency (Tov-21-G) | Potency (Tov112D)

C[C@@H]1C(=O)O[C@H]2CC34[C@H]5C[C@@H](C(C)(C)C)C36[C@@H](OC(=O)[C@@H]6O)O[C@@]4(C(=O)O5)[C@]21O (some centres undefined)
inactive: Potency (SKOV3) | Potency (Tov-21-G) | Potency (Tov112D)

CCOc1nc2cccc(C(=O)OCc3oc(=O)oc3C)c2n1Cc1ccc(-c2ccccc2-c2noc(O)n2)cc1
inactive: Potency (SKOV3) | Potency (Tov-21-G) | Potency (Tov112D)

CC(C)C(C(=O)N1CCCC1C(=O)O)N(C)C(=O)C(O)Cc1ccccc1 (centres undefined) (H-[PhLac]-[NMeV]-Pro-OH; configuration not given here)
inactive: Potency (SKOV3) | Potency (Tov-21-G) | Potency (Tov112D)

C[C@@H]1O[C@@H](OC[C@H]2O[C@@H](OCCc3ccccc3)[C@H](O)[C@@H](O)[C@@H]2O)[C@H](O)[C@H](O)[C@H]1O
inactive: Potency (SKOV3) | Potency (Tov-21-G) | Potency (Tov112D)

C[C@H]1[C@H](C)CC[C@]2(C(=O)O[C@@H]3O[C@H](CO)[C@@H](O)[C@H](O)[C@H]3O)CC[C@]3(C(=O)O)C(=CCC4[C@@]5(C)CC[C@H](O[C@@H]6O[C@H](CO)[C@@H](O)[C@H](O)[C@H]6O)C(C)(C)C5CC[C@]43C)[C@H]12 (some centres undefined)
inactive: activity change, negative = cytotoxicity (SKOV3) 23.4% [at 11.6 µM] | activity change, negative = cytotoxicity (Tov-21-G) -3.54% [at 11.6 µM] | activity change, negative = cytotoxicity (Tov112D) 2.01% [at 11.6 µM]

CC(=O)O[C@@H]1[C@H]2[C@@H](OC(=O)c3ccccc3)[C@@H](C)C[C@]2(O)[C@H](OC(C)=O)[C@@]2(C)[C@@H]3CC(C)(C)C(=O)[C@]3(OC(C)=O)C[C@@]12C
inactive: Potency (SKOV3) | Potency (Tov-21-G) | Potency (Tov112D)

O=C(c1ccc(C#Cc2cccc(F)c2)cn1)N1CC2CC2C1 (centres undefined)
inactive: Potency (SKOV3) | Potency (Tov-21-G) | Potency (Tov112D)

c1ccc(Nc2nc3c(s2)CCCc2[nH]ncc2-3)nc1
inactive: Potency (SKOV3) | Potency (Tov-21-G) | Potency (Tov112D)

CC1=CC(=O)C[C@H]2[C@@H]1CC[C@@H](C)[C@]21CO[C@H](c2ccoc2)C1=O
inactive: Potency (SKOV3) | Potency (Tov-21-G) | Potency (Tov112D)

COc1cc(O[C@@H]2O[C@H](CO)[C@@H](O)[C@H](O)[C@H]2O)c(CCC(=O)OC[C@H]2O[C@@H](Oc3cc(OC)c(C4OC(=O)C(C)(O)C4O)cc3CCC(=O)O)[C@H](O)[C@@H](O)[C@@H]2O)cc1C1OC(=O)C(C)(O)C1O (some centres undefined)
inactive: activity change, negative = cytotoxicity (SKOV3) -20.1% [at 11.6 µM] | activity change, negative = cytotoxicity (Tov-21-G) -4.07% [at 11.6 µM] | activity change, negative = cytotoxicity (Tov112D) 3.59% [at 11.6 µM]

CCC(NC(=O)CC(NC(=O)C(CO)NC(=O)C(CC)NC(=O)c1ccc[nH]1)c1ccccc1)C(=O)O (centres undefined)
inactive: Potency (SKOV3) | Potency (Tov-21-G) | Potency (Tov112D)

From PubChem BioAssay (NCATS)
